Bioassay records as filed in PubChem.
LDHA inh – inhibitors of human lactate dehydrogenase A. purified LDHA, NADH/diaphorase-resazurin fluorescence; hits give low values. activity change, % (values are at about 110 or 230 µM). 480,000 tested, 0.15% active. AID 1347041; in the data active = activity change below about -30%; inconclusive = mostly about -25% to -30%;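 also: plate controls were DMSO wells for no effect and wells without enzyme for full effect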
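Human LDH5 (2 nM) was incubated with 0.06 mM NADH and 0.2 mM pyruvate for 5 min at room temperature in Tris pH 7.4. Remaining NADH was coupled through diaphorase/resazurin, and resorufin fluorescence was read at 0 and 20 min.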
Pin1 inhibitor – inhibitors of human Pin1 | Q13526 | Pin1 FP peptide displacement, HiFluor488, 10 min | Potency, µM (doses to about 115 µM), for inactives: at the highest dose activity, negative = inhibition, hits mostly inhibitors | 390,000 tested, 0.009% active | AID 504891; active = well fitted inhibition curve with a large enough effect in the polarisation, with a control signal flat, not every such curve was filed as active; inconclusive = small, poorly fitted or top-dose-only effect, or effect the other way, or a change in a side signal; inactive = no such curve, though single readings can be large or run the other way; the % refers to the polarisation; also: potency is read from the fitted curve at half-maximal effect; % is scaled to controls: 0 for no effect and ±100 for the full control effect
Target sequence (Q13526 whole entry, looked up): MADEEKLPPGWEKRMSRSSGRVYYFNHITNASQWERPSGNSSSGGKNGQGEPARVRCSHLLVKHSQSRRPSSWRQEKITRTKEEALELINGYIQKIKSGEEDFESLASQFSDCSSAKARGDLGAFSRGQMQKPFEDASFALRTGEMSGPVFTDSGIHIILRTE
PGK inhibitor – T. brucei PGK inhibition; P07378; PGK/GAPDH coupled, Kinase-Glo luminescence, 60 min; Potency, µM (titrated, usually from 57.5 µM), for the others: at the highest dose activity change, negative = inhibition, hits mostly inhibitors; 380,000 tested, 0.043% active; AID 602233; also: potency is read from the fitted curve at half-maximal effect; % is scaled to controls: 0 for no effect and ±100 for the full control effect; nearly all actives have a fitted effect of over 60% in size
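Recombinant glycosomal PGK reaction used 1,3-bisphosphoglycerate generated in-well by GAPDH (100nM final) in 100mM TEA pH 7.6, 5mM MgCl2, 0.01% Tween-20. After 60 minutes at room temperature, ATP was read by Kinase-Glo Plus luminescence end-point.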
Vif-A3G inh – inhibitors of Vif-APOBEC3G interaction; HeLa A3G-eYFP + Vif (tagged APOBEC3G with the HIV-1 protein that degrades it), YFP fluorescence, overnight; Potency, µM (titrated, usually from 46.1 µM), for the others: top-dose activity, negative = active, actives largely listed as inhibitors; 410,000 tested, 0.076% active; also: potency is read from the fitted curve at half-maximal effect; % is scaled to controls: 0 for no effect and ±100 for the full control effect; nearly all actives have a fitted effect of over 60% in size
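Read-out is eYFP fluorescence (Ex 488/Em 500-530) from Vif-expressing HeLa A3G-eYFP cells; more signal means A3G escaped Vif-mediated degradation. Cells plated overnight, compound pinned in, incubated overnight at 37 deg C.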
mIDH1 inhibitor – human IDH1 R132H inhibition; IDH1-R132H enzyme, NADPH consumption, diaphorase/resazurin fluorescence; Potency, µM (doses to about 76.6 µM), inactives show at the highest dose activity change, negative = inhibition, actives largely listed as inhibitors; AID 602179; 390,000 tested, 0.093% active; also: potency is read from the fitted curve at half-maximal effect; % is scaled to controls: 0 for no effect and ±100 for the full control effect; nearly all actives have a fitted effect of over 65% in size
Target sequence (O75874 whole entry R132H, stated change not applied): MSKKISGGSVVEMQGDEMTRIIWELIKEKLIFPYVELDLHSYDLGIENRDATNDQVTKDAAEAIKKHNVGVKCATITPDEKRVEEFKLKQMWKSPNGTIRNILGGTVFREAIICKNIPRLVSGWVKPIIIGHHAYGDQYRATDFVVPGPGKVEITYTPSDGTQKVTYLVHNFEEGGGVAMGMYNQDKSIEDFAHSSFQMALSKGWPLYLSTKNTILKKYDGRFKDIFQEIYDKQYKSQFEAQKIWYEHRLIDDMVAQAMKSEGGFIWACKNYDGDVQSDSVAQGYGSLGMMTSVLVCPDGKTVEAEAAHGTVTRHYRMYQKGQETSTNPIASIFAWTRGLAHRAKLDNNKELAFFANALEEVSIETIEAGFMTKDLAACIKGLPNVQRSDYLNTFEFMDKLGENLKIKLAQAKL
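IDH1-R132H (0.5 ug/mL) preincubated 30 min with compound, then NADPH (0.016 mM) and alpha-KG (2 mM) added; 80 min at RT, pH 7.5. Remaining NADPH coupled via diaphorase/resazurin to fluorescence (540/590 nm); concentration-response curves normalized to no-enzyme control.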
Vif-APOBEC3F blk – Vif-A3F binding inhibition; HeLa A3F-eYFP + Vif (tagged APOBEC3F with the HIV-1 protein that degrades it), YFP fluorescence increase; Potency, µM (top dose mostly 46.1 µM), for the others: top-dose activity, negative = active; 390,000 tested, 0.2% active; also: potency is read from the fitted curve at half-maximal effect; % of control where 0% means no effect; nearly all actives have a fitted effect of over 65% in size
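HeLa cells stably expressing A3F-eYFP plus Vif, plated and incubated overnight at 37 deg C, then exposed to compounds overnight at 37 deg C. Blocked degradation read as raised yellow fluorescence (Ex 488/Em 500-530).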
* hit, by the source's call; i = inactive; ? = inconclusive; / = no result given; [ ] = remark or other dose. This is a sample that favours compounds with a hit; in the whole collection about 0.49% have one here. Unless noted, calls follow the shape of the dose curve; as a rule, active = well fitted curve in the direction sought with a large enough effect; inconclusive = small, poorly fitted or top-dose-only effect, or another doubt; inactive = no such curve, though single readings can be large; an effect the other way counts as inactive or inconclusive.

SMILES | LDHA inh | Pin1 inhibitor | PGK inhibitor | Vif-A3G inh | mIDH1 inhibitor | Vif-APOBEC3F blk
Cc1ccc(-c2ccc(/C=N/NC(N)=S)o2)cc1 | -8 | 1% | i | -19% | -5% | 5.6µM*
CCOc1cc(Br)cc(/C=C2\SC(=Nc3ccccc3)NC2=O)c1O | -2 | 4% | -2% | ? | 2% | -19%
COc1cc(/C=C2\C(=O)ON=C2c2ccccc2)cc(OC)c1OC | -36* | 1% | -3% | -3% | 1% | -19%
O=c1c(Cl)c(N2CCCCC2)cnn1-c1nc2ccccc2[nH]1 | -1 | 0% | ? | -2% | 2% | -8%
Oc1ccccc1N=N/C(=N/Nc1ccccc1O)c1ccccc1 | 0 | -1% | -4% | 2% | -6%[38.3 µM] | 0%
COC(=O)C1(NC(=O)COc2cc(Cl)ccc2Cl)CCCCCC1 | -31* | / | / | / | / | /
COc1ccccc1Oc1coc2cc(OC(=O)N3CCOCC3)ccc2c1=O | -11 | 6% | 3% | -1% | 0% | -5%
CCc1ccc2oc(C(=O)Nc3nc(C)c(C(=O)OCC(C)C)s3)cc(=O)c2c1 | 0 | / | / | / | / | /
COc1ccc2nc(N3CCCCC3)c(C#N)cc2c1 | 8 | ? | -8% | -7% | 0% | -19%
N#C/C(=C\c1ccccc1[N+](=O)[O-])C(=O)NCc1ccccc1 | 0 | ? | i | -6% | 3% | 13µM*
COc1ccc(C2CC(c3ccncc3)=NN2c2ccc(S(N)(=O)=O)cc2)cc1 (configuration not stated) | -1 | ? | 2% | ? | ? | 11µM*
COc1ccc(CN2CCN(Cc3ccc4ccccc4c3)CC2)cc1OC | -34* | -5% | -3% | -1% | 7% | 7%
CC(OC(=O)/C(C#N)=C/c1ccc(N(C)C)cc1)C(=O)N(C)Cc1ccccc1 (configuration not stated) | -3 | ? | -4% | ? | 13% | 22µM*
CCCCn1c(=O)[nH]c2nc3cc(N)ccc3nc2c1=O | 33 | / | 7% | 11% | 5% | -12%
COc1ccc(OC)c(CN2CCN(Cc3ccc(OC)c(OC)c3OC)CC2)c1 | -21 | / | i | -1% | 9% | -10%
O=C(NNC(=O)c1cc2cc3ccccc3nc2s1)c1cccc(Cl)c1 | -51* | 40% | ? | 0% | 2% | 0%
N#C/C(=C\c1ccc(N2CCOCC2)o1)C(=O)Nc1ccc(O)cc1 | 4 | ? | -13% | ? | 1% | ?
Cc1ccccc1C([O-])=Nc1ccc[n+](-c2nc3ccccc3nc2NS(=O)(=O)c2ccccc2)c1 | -2 | ? | -2% | -7% | -7% | 13µM*
CCn1c(C)c(/C=C/c2cc[n+](C)cc2)c2ccccc21 | 2 | / | / | / | / | /
c1ccc(-c2cn3nc(-c4ccccc4)c(-c4ccccc4)nc3n2)cc1 | 1 | ? | 0% | ? | 3% | ?
CCOc1ccccc1NC(=O)C(=O)c1c[nH]c2ccccc12 | 0 | / | / | / | / | /
CN1CCN(c2nc3ccccc3nc2NS(=O)(=O)c2ccc(Br)cc2)CC1 | -4 | -29% | 0% | -10% | 6% | 10µM*
Cc1ccc(-c2cn3nc(-c4ccccc4)c(-c4ccccc4)nc3n2)cc1 | -2 | ? | -2% | -18% | -11% | 4.5µM*
CS(=O)(=O)C1=NSC2=NC(=O)/C(=C\c3cccn3-c3ccc(Cl)cc3)C(=N)N21 | -109* | -13% | ? | -5% | -4% | -5%
Cc1ccc(C2CC(=O)C3=C(C2)OC(N)=C(C#N)C3c2ccccc2Cl)cc1 (configuration not stated) | -16 | / | / | / | / | /
SMILES | LDHA inh | Pin1 inhibitor | PGK inhibitor | Vif-A3G inh | mIDH1 inhibitor | Vif-APOBEC3F blk
O=C(Cn1cnc2sc(-c3ccccc3)cc2c1=O)NCc1ccco1 | 2 | 5% | 13µM* | ? | -4% | 0%
Cc1c(CCl)cc(C(=O)O)cc1CCl | 2 | / | / | / | / | /
CCCCC/C=N/NC(=O)c1[nH]c2ccc([N+](=O)[O-])cc2c1C | -3 | -10% | 1% | 2% | -1% | 11%
COCc1ccc(O)c2ncccc12 | 6 | 3% | -10% | 10µM* | 7% | 3%
C/C(CCc1ccc2c(c1)OCO2)=N\NC(=S)NC(C)C | 5 | 3% | -3% | 1% | 5% | 13µM*
CN(C)CCCN1C(=O)c2cccc3cccc(c23)C1=O | -1 | -1% | 0% | 5% | 2% | -14%
Cc1ccc(C2=CC(c3ccc(F)cc3)n3nnnc3N2)cc1 (configuration not stated) | -2 | / | / | / | / | /
CCOC(=O)c1ccc(NC(=O)CC2SC(c3cc4ccccc4oc3=O)=NC2=O)cc1 (configuration not stated) | -31* | / | / | / | / | /
O=C(Cc1c[nH]c2ccccc12)Nc1cccc(C(=O)NC2CC2)c1 | -5 | / | / | / | / | /
COc1ccc(OCC(=O)Nc2cccc(-c3nc4cc(C)ccc4o3)c2C)cc1 | 11 | / | / | / | / | /
CCc1ccc(S(=O)(=O)/N=C2/C=C(Sc3ncn[nH]3)C(=O)c3ccccc32)cc1 | 39 | 43µM* | ? | ? | 20% | ?
CCOc1cc(/C=C/C(=O)c2ccc(OC)c(CN3CCOCC3)c2)cc(Br)c1O | -3 | ? | -12% | ? | 6% | 25µM*
O=c1[nH]n(-c2ccccc2)c(=O)c2ccccc12 | -15 | 2% | -2% | 3% | 2% | -12%
c1ccc2c(-c3nc4ccccc4[nH]3)cccc2c1 | -3 | / | 4% | 6.3µM* | -5% | 0%
CCCC1=[N+](CC(=O)c2ccc(Br)cc2)CCn2cccc21 | -2 | ? | 1% | -23% | 1% | 11µM*
Cc1[nH][nH]c(=O)c1C(c1c(C)[nH][nH]c1=O)c1cn(Cc2ccccc2Cl)c2ccccc12 | 28 | 0% | -5% | 11µM* | ? | -8%
COc1ccc(C=C2C(=O)OC(C)(C)OC2=O)cc1OC | 2 | 10% | -4% | 1% | 16% | 4%
Cc1c(Cl)cnc(NC(=O)COC(=O)/C=C/c2ccco2)c1Cl | 2 | / | 1% | -3% | 3% | -9%
COc1ccc(NC(=O)Cn2c(SCc3cccc(C)c3)nc3ccncc32)c(OC)c1OC | 3 | / | / | / | / | /
CSc1ccccc1NC(=O)CN(C)CC(=O)Nc1c(F)cccc1F | -55* | -19% | -9% | 1% | 6% | -4%
Cn1cc(S(=O)(=O)N2CCC(C(=O)Nc3cccc(F)c3)CC2)cc1C(N)=O | -30* | / | / | / | / | /
